# Source: paper PMC4336329 (PLoS ONE, 2015)
# Among all 310,000 compounds or so, about 14,000 (4.5%) showed an effect of 50% or more. The effect is printed as a negative number. What follows is part of a selection rich in strong results, with near analogues and random picks from the rest.
# Target: human ether-à-go-go-related gene (hERG) potassium channel (human, UniProt Q12809)
# Experiment: primary screen, population patch clamp on CHO cells stably expressing hERG; higher = less effect of the substance
# 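Note: peak tail current of the secondary pulse compared with the same well before compound.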
# Sequence of human ether-à-go-go-related gene (hERG) potassium channel (Q12809 whole entry, looked up): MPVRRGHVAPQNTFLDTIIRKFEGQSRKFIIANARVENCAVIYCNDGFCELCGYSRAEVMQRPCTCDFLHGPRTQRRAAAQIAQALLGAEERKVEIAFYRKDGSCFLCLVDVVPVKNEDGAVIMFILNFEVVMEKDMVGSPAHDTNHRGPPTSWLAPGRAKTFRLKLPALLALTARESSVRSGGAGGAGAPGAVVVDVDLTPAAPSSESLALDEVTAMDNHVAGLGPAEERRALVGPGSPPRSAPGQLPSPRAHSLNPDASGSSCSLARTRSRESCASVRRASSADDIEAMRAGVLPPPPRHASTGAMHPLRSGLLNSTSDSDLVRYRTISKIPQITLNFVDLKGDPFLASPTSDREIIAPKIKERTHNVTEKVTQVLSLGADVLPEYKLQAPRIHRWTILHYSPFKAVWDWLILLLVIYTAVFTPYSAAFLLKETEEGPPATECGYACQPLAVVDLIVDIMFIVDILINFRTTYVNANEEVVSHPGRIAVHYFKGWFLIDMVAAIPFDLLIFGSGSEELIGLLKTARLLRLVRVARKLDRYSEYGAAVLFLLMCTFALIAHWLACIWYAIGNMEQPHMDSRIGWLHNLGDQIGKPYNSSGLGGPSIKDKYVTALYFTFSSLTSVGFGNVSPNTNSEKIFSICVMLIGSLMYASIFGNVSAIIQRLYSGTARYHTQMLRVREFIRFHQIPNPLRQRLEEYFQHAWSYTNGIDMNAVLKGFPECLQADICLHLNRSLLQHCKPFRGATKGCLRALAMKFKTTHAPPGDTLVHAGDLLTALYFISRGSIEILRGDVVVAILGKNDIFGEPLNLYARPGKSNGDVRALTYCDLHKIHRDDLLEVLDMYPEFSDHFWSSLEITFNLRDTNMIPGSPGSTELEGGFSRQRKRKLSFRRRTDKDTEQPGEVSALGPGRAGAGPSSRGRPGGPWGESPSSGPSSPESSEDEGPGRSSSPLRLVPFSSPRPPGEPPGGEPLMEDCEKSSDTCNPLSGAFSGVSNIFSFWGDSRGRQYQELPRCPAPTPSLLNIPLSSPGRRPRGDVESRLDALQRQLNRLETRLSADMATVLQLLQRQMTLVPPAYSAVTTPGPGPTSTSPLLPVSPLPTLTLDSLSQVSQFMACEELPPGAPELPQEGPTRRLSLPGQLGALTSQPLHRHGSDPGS
row,SMILES,"hERG current change (%, negative = inhibition) at 10uM"
1,Cc1ccc(-n2c(-c3ccncc3)n[nH]c2=S)c(C)c1,13.7%
2,CC(C(=O)NC1CCCCC1)N1CCN(S(=O)(=O)c2cccs2)CC1 (stereo not drawn),-9.2%
3,OCCCNc1nc(-c2ccc(Cl)cc2)nc2ccccc12,-63.1%
4,O=C(CCC(=O)N1CCOc2ccc(Cl)cc21)N1CCN(c2ccccn2)CC1,-57.5%
5,O=C(NCc1ccncc1)c1ccc(NS(=O)(=O)c2cccc([N+](=O)[O-])c2)cc1,19.2%
6,C=CCN1C(=O)C(Cc2ccc(F)cc2)S/C1=N/N=C/c1cccs1 (stereo not drawn),-9.46%
7,CCN(CC)CCn1c2c(c(SCC(=O)NCc3ccccc3)nc1=O)CCC2,-38.7%
8,COc1ccc(N2CC(C(=O)N3CCN(Cc4ccc5c(c4)OCO5)CC3)CC2=O)cc1 (stereo not drawn),-19%
9,Nc1c(C(=O)c2ccccc2)sc2nsc(SCCN3CCCC3)c12,-38.2%
10,CC1(c2nnc(-c3ccc(Cl)cc3)o2)CC(c2c(Cl)cccc2Cl)=NO1 (stereo not drawn),1.13%
11,N#CCCn1cc(C(=O)Nc2ccc(C(=O)O)cc2)c(-c2cc3ccccc3o2)n1,10.7%
12,COc1c(O)c(=O)n2c3ccccc3c3ccnc1c32,7.51%
13,CCN(CC)S(=O)(=O)c1ccc(N2CCN(C)CC2)c(NC(=O)c2cc(=O)c3ccccc3o2)c1,-18.4%
14,N#CCc1c(C#N)c(N)nc(N2CCN(C=O)CC2)c1C#N,-10.8%
15,CN(C)CCCN(C(=O)c1ccc([N+](=O)[O-])o1)c1nc2cc3c(cc2s1)OCO3.Cl,-71.8%
16,COc1ccc(NC(=O)c2cc(S(=O)(=O)N(C)C)ccc2N2CCCC2)cc1Cl,12.7%
17,COCC1CCCN(Cc2cn(-c3ccccc3)nc2-c2ccc3c(c2)OCO3)C1 (stereo not drawn),-65.7%
18,CSc1ccc(CN2CCN(C(=O)Cc3ccccc3)CC2)cc1,-12.1%
19,CN1/C(=C\C=Nc2cc(S(=O)(=O)N3CCOCC3)ccc2N2CCOCC2)C(C)(C)c2ccccc21,-71%
20,Cc1ccc(CCNC(=O)C23CN(Cc4ccccc4)CC2C(c2ccc([N+](=O)[O-])cc2)=NO3)cc1 (stereo not drawn),-24%
21,CN(Cc1ccccn1)C(=O)C1CCC(=O)N(Cc2cccc(F)c2)C1 (stereo not drawn),6.47%

row,SMILES,"hERG current change (%, negative = inhibition) at 10uM"
1,O=C(Nc1cccc(C(=O)O)c1)/C(=C\c1ccccc1Cl)NC(=O)c1ccco1,6.89%
2,O=[N+]([O-])c1ccc(-c2nnc(-c3ccccc3)c(NCCCO)n2)cc1,-67.3%
3,CN(C)c1cc(-c2ccc(Cl)cc2Cl)oc(=O)c1Cl,0.166%
4,CCOC(=O)C1(CCCc2ccccc2)CCN(C(=O)CN2C(=O)CSC2=O)CC1,-4.63%
5,Cc1cc(C(=O)NC2CC(C)(C)Cc3c2cnn3-c2cccc(F)c2)n(C)n1 (stereo not drawn),-32.6%
6,CN(C)CCCN(C(=O)c1ccc(S(=O)(=O)N2CCc3ccccc32)cc1)c1nc2ccc(Cl)cc2s1.Cl,10.5%
7,Clc1ccc(-c2nnc3sc(Cc4cccs4)nn23)c(Cl)c1,-55.7%
8,O=C(OCn1nnc2ccccc2c1=O)c1ccc2c(=O)n3c(nc2c1)CCC3,-7.06%
9,COC(=O)c1cccnc1SCc1ccccc1,-14.9%
10,Cn1c(=O)c2c(nc(N/N=C/c3ccncc3)n2Cc2ccccc2)n(C)c1=O,-28.8%
11,COc1cccc(CN2CCN(CC(=O)NCCc3ccccc3)CC2)c1,-11.8%
12,COc1ccc(C(=O)Nc2ccc(-c3cn4ccsc4n3)cc2)cc1S(=O)(=O)N1CCOCC1,-9.6%
13,N#CCSc1nnc(C2CCCCC2)n1Cc1ccccc1,-11.6%
14,CCn1c(C)nc2cc(C(=O)OC)ccc21,14.3%
15,CC(C)(C)c1ccc(-c2n[nH]c(=S)n2C2CCCC2)cc1,4.01%
16,COc1nc(NC(C)(C)C)nc(Oc2ccc(=O)n(C)n2)n1,16.8%
17,O=C(COc1ncnc2sccc12)Nc1cccc(S(=O)(=O)N2CCOCC2)c1,-2.77%
18,CC1(C)CC2CC(C)(CN2C(=O)C23CCC(C)(C(=O)O2)C3(C)C)C1 (stereo not drawn),-8.69%
19,COc1ccc(C(C(=O)NC2CCCC2)N(C(=O)c2snc(C(N)=O)c2N)C2CCCC2)cc1OC (stereo not drawn),5.77%
20,COc1cccc(/C=N/NC(=O)CC(=O)NCCc2ccccc2)c1OC,6.02%
21,O=C(COc1ccc(Cl)cc1)NCCS(=O)(=O)N1CCN(c2ccccc2F)CC1,5.38%
